TTR transcr act = TTR transcription activators in neuroblastoma reporter cells, primary screen, cell-based, luminescence, SH-SY5Y, TTR promoter Gaussia luciferase | 100% = recombinant luciferase protein wells | activation, % at 16.7 µM | actives 1.3% (n = 92,000);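 active = activation above the mean of all tested compounds plus 3 SD, cut at about 9.5% in these data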;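 note: cells exposed to compounds for one day before reading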
HuH7 TTR inh = TTR promoter reporter inhibitors in hepatoma cells, counter-screen for TTR transcription activator project, cell-based, luminescence, HuH7 hepatoma; shares compounds with TTR transcr act; HuH7 TTR promoter-Gaussia luciferase reporter; inhibition, % at 16.7 µM; actives 4% (n = 1,100); AID 1117279, 2014;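 active = average inhibition above the solvent-only control wells' mean plus 3 SD, cut at about 15% in these data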;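 note: inhibitors lower well luminescence so higher value means more inhibition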
TTR act confirm = TTR transcription activators, retest, confirmation, cell-based, luminescence, SH-SY5Y, triplicate. shares compounds with TTR transcr act. SHSY5Y TTR promoter Gaussia luciferase; 100% = purified Lucia enzyme wells, no cells. activation, % at 16.7 µM. 1,100 tested, under 10 active;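 active = mean activation above a set limit taken from the earlier primary screen, cut at about 11% in these data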
Of the large screens only hits and unclear results are named; the others gave an inactive call (follow-up assays come after a bar, where shown). This excerpt belongs to a sample that is enriched for hits.

O=C(CSc1nc2ccccc2s1)Nc1ccc2c(c1)OCO2	none
Cc1ccc(C)c(S(=O)(=O)N2CCC3(CC2)OCCO3)c1	none
COC(=O)[C@]12C[C@H](CC(=O)NCCc3ccccc3OC)C(=O)N(Cc3ccco3)C1=C[C@H](C1CCCC1)O[C@@H]2C	none
CCOC(=O)C(Cc1ccccc1)P(=O)(OCC)OCC (stereo not drawn)	none
O=C(NCCc1c[nH]c2ccccc12)OCc1cn(Cc2cccc(C(F)(F)F)c2)nn1	none
COC(=O)[C@]12C[C@H](CC(=O)NCCC(C)C)C(=O)N(Cc3ccc(Cl)cc3Cl)C1=C[C@H](C1CCCC1)O[C@@H]2C	none
CC(=O)Nc1ccc(NC(=O)Nc2ccc3c(c2)N(C)C(=O)CS3)cc1	TTR transcr act 10 | HuH7 TTR inh inactive | TTR act confirm inactive
CC(=O)C1=CCN(C)CC1	none
CCOC(=O)[C@@]12CCCC=C1N(CCc1ccc(Cl)cc1)C(=O)[C@H]2CC(=O)NCc1ccc(C)o1	none
O=C(Nc1ccc(F)cc1)OCc1cn(Cc2ccccc2)nn1	none
COc1ccc(S(=O)(=O)NC(N)=NCCc2ccc(OC)c(OC)c2)cc1C	TTR transcr act 11.7 | HuH7 TTR inh inactive | TTR act confirm inactive
CCOC(=O)c1c(-c2ccc(-c3ccccc3)cc2)csc1NC(=O)CCN1CCOCC1	none
O=C(NCc1ccccc1)OC1CC2CC1[C@H]1CCCCN1C2 (stereo partly drawn)	none
O=C(NC1CC1)C1CCN(c2ccc(S(=O)(=O)N3CCOCC3)cc2Cl)CC1	none
O=S(=O)(c1cc(Cl)ccc1Cl)N1CCC2(CC1)OCCO2	TTR transcr act 11.8 | HuH7 TTR inh inactive | TTR act confirm inactive
Cc1ccc(C(=O)Nc2nnc(-c3ccco3)o2)cc1	none
Nn1cc(-c2ccccc2)nc1SCC(=O)Nc1ccc2c(c1)OCO2	TTR transcr act 14 | HuH7 TTR inh inactive | TTR act confirm inactive
O=C(NCc1ccc(C(F)(F)F)cc1)O[C@H]1CC[C@@]23CCCN2C(=O)CCC[C@H]3C1	none
Cc1cccc(NC(=O)OC2CC3CC2[C@H]2CCCCN2C3)c1 (stereo partly drawn)	none
O=C(NCCCc1ccccc1)O[C@@H]1CC[C@@]23CCCN2C(=O)CCC[C@H]3C1	none
O=C(COC(=O)c1ccccc1O)NNC(=O)c1ccc(Br)cc1	TTR transcr act 9.9 | HuH7 TTR inh inactive | TTR act confirm inactive
COc1ccc(C(=O)NCCNc2ccc([N+](=O)[O-])cc2)cc1	none
Cc1ccc(CCNC(=O)c2cc(S(=O)(=O)N3CCCCC3)c[nH]2)cc1	none
O=C1CCC[C@H]2[C@@H](Cc3ccccc3)[C@@H](O)CC[C@]23CCCN13	none
CN1CCN(c2ccc(-c3csc(N4CCC(C(N)=O)CC4)n3)cc2)CC1	none
O=C(Nc1ccc(F)cc1)OCc1cn(Cc2cc(F)cc(F)c2)nn1	none
O=C(COC(=O)c1cc(Br)ccc1O)NNC(=O)c1ccc([N+](=O)[O-])cc1	none
C[C@@H]1CCN(C2CC2)S(=O)(=O)c2c(cccc2N2CC[C@H](O)C2)O1	none
Cc1ccc(CNC(=O)O[C@H]2CC[C@@]34CCCN3C(=O)CCC[C@H]4C2)cc1	none
CCCCNC(=O)C[C@H]1C[C@@]2(C(=O)OC)C(=C[C@H](C3CCCC3)O[C@@H]2C)N(Cc2ccc(Cl)cc2Cl)C1=O	none
COc1ccc(S(=O)(=O)N(C)C[C@@H]2Oc3c(NC(=O)Nc4ccccc4)cccc3C(=O)N([C@@H](C)CO)C[C@H]2C)cc1	none
CCC(C)CCN1C(N(C)C)=NC[C@@H]1CC(C)C (stereo partly drawn)	TTR transcr act 12.3 | HuH7 TTR inh inactive | TTR act confirm inactive
C[C@H](NS(=O)(=O)c1ccccc1)C(=O)N1CCN(C(c2ccccc2)c2ccccc2)CC1	none
Cc1ccc(NC(=O)CSC2=NN3CCCC(=O)N=C3S2)c(C)c1	none
CCOC(=O)COc1ccc2c3c(c(=O)oc2c1C)CCC3	none
CCOC(=O)CSc1nc(C)[nH]c1[N+](=O)[O-]	TTR transcr act 10 | HuH7 TTR inh inactive | TTR act confirm inactive
CCCCCNC(=O)c1cc(S(=O)(=O)N2CCCCC2)ccc1F	TTR transcr act 11 | HuH7 TTR inh inactive | TTR act confirm inactive
CC(C)c1ccc(NC(=O)O[C@H]2CC[C@@]34CCCN3C(=O)CCC[C@H]4[C@H]2C)cc1	none
CCCCOc1ccc(C(=O)n2ccc3ccc(-c4ccc5ccn(Cc6ccccc6)c5c4)cc32)cc1	none
Cc1ccc(N2CCN(C(=O)c3cc(COc4c(C)cccc4C)on3)CC2)c(C)c1	none
Nc1sccc1C(=O)c1ccccc1	TTR transcr act 9.9 | HuH7 TTR inh inactive | TTR act confirm inactive
CCCn1nc2cc(C(=O)NCc3ccccc3OC)ccc2c1OCC	none
C/C(=N\NC(=O)Cc1cccn1C)c1ccco1	none
Cc1cc2oc(C(=O)N(Cc3ccc(N(C)C)cc3)CC3CCCO3)c(C)c2cc1C (stereo not drawn)	TTR transcr act 50.7 | HuH7 TTR inh inactive | TTR act confirm inactive
CN1C(=O)CSc2ccc(NC(=O)NCc3ccc(F)cc3)cc21	none
O=S1(=O)c2c(cccc2N2CC[C@@H](O)C2)OCCCN1C1CC1	none
Cc1ccccc1NC(=O)OCCN1CCCC12CCC(c1ccccc1)CC2 (stereo not drawn)	none
O=C(c1ccccc1)c1cccs1	none
CC(C)(C)[C@@H]1/C(=C/C2CC2)N2C(=O)C[C@@H](c3ccccc3)N=C2N1Cc1ccc2c(c1)OCO2	none
O=C(NC1CCCCN(Cc2ccc(Cl)cc2)C1=O)c1cccs1 (stereo not drawn)	none
CCCCCCC(=O)n1ccc2ccc(-c3ccc4ccn(Cc5ccc(OC)cc5)c4c3)cc21	none
CCCn1c(C(O)c2ccc(OC)cc2)nc2ccccc21 (stereo not drawn)	TTR transcr act 9.8 | HuH7 TTR inh inactive | TTR act confirm inactive
COc1ccc(Sc2cccc3c2S(=O)(=O)N([C@H](C)c2ccccc2)C[C@@H](COCc2ccccc2)O3)cc1OC	none
CC(=O)Nc1cccc(-c2ccnc3c2CC(C(=O)Nc2cccnc2)O3)c1 (stereo not drawn)	none
COC(=O)[C@]12C[C@H](CC(=O)NCc3ccccc3)C(=O)N(Cc3cccc4ccccc34)C1=C[C@H](C(C)(C)C)O[C@@H]2C	none
COC(=O)CN(C#N)c1nc(N(C)C)nc(N(C)C)n1	TTR transcr act 13.3 | HuH7 TTR inh inactive | TTR act confirm inactive
COc1ccc(S(=O)(=O)NCC(=O)N(CC(=O)NCc2ccco2)Cc2ccccc2)cc1	none
CCOc1cc(CO)c(Br)cc1OCC(=O)O	none
CCCCn1c(SCC(=O)Nc2cc(C)on2)nc2cc(S(N)(=O)=O)ccc21	none
O=C(NNc1nc2ccccc2o1)c1ccccc1	none
C[C@H]1C(=O)N2[C@@H](C[C@]3(c4c[nH]c5ccccc45)c4ccccc4N(S(=O)(=O)c4ccccc4)[C@H]23)C(=O)N1C	none
COc1ccc(CNC(=O)CNC(=O)c2ccc(C(C)(C)C)cc2)cc1OC	TTR transcr act 13.0 | HuH7 TTR inh inactive | TTR act confirm inactive
CN(Cc1ccccc1)C(=O)OCc1cn(Cc2cccc(F)c2)nn1	none
CCOc1cc(/C=C(\C#N)C(=O)NCC2CCCO2)ccc1O (stereo not drawn)	none
